Laboratory results from PubChem BioAssay (NCATS).
Records with an inconclusive call do not appear. Where a call stands in place of a potency, no number is given. The source made the active and inactive calls. Calls follow the shape of the dose curve; as a rule, active = well fitted cell-killing curve with a large enough effect; inconclusive = small, poorly fitted or top-dose-only effect, or effect the other way; inactive = flat fitted curve, though single readings scatter.

These compounds were tested on CASKI (assay: Primary qHTS to identify gynecologic anti-cancer compounds using libraries of approved drugs and bioactive compounds (AID 1345084; also: nearly all actives have a fitted effect of over 55% in size)). Conditions: Gynecologic cancer cell panel viability, ATPlite luminescence, 48 h; series mostly up to 57.5 µM.
How it was run: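 Five-point cytotoxicity, 48 h drug exposure at 37 C, 5% CO2, on cells seeded 16 h beforehand. ATP content read by ATPlite luminescence.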

| SMILES | Potency | activity change, negative = cytotoxicity |
| --- | --- | --- |
| CC1(C)CC[C@]2(C(=O)O[C@@H]3O[C@H](CO)[C@@H](O)[C@H](O)[C@H]3O)CC[C@]3(C)C(=CCC4[C@@]5(C)C[C@@H](O)[C@H](O)C(CO)(CO)C5CC[C@]43C)C2[C@@H]1O (stereo partly drawn) | inactive |  |
| CO[C@@]12CC3[C@@H]([C@@H](O)[C@@H](OC(C)=O)C4[C@](C)(COC(C)=O)CCC[C@]34C)[C@@H](C)C1=CC(=O)O2 (stereo partly drawn) | inactive |  |
| C[C@]12C=CC(=O)C=C1CC[C@@H]1[C@@H]2[C@@H](O)C[C@@]2(C)[C@H]1CC[C@]2(O)C(=O)COC(=O)CCC(=O)O | inactive |  |
| CC1CCC2C(C)(C)C(O)CCC2(C)C12Cc1c(O)cc3c(c1O2)C(N)=NC3 (stereo not drawn) | inactive |  |
| CC12CC34C=CC(=O)C(C)(CCC(=O)O)C3C(CC1C4)O2 (stereo not drawn) | inactive |  |
| O=C(O)C[C@H]1CCC(=O)[C@@H]1C/C=C\CCOC1OC(CO)C(O)C(O)C1O (stereo partly drawn) | inactive |  |
| COc1cc(/C=C/CO)ccc1O[C@@H]1O[C@H](CO)[C@@H](O)[C@H](O)[C@H]1O | inactive |  |
| COc1ccc([C@H]2Cc3cccc(O)c3C(=O)O2)cc1 | inactive |  |
| CC(=O)OC(C)OC(=O)C(C)c1ccc(-c2ccccc2)c(F)c1 (stereo not drawn) | inactive |  |
| CC1OC(O[C@H]2[C@@H](O)C[C@@]3(C)C([C@H](O)C[C@]4(C)C3CC=C3C5CC(C)(C)CC[C@]5(C(=O)OC5OC(CO)C(O)C(O)C5OC5OCC(OC6OCC(OC7OCC(O)C(O)C7O)C(O)C6O)C(OC6OCC(O)(CO)C6O)C5O)CC[C@]34C)[C@]2(C)CO)C(O)C(O)C1O (stereo partly drawn) |  | 1.71% [at 6.55 µM] (inactive) |
| C/C=C/C1=CC2=CC(=O)C(C)(O)C(OC(=O)c3c(C)cc(O)cc3O)C2CO1 (stereo not drawn) | inactive |  |
| OC[C@H]1O[C@@H](Oc2cc(O)cc(/C=C/c3ccc(O)cc3)c2)[C@H](O)[C@@H](O)[C@@H]1O | inactive |  |
| c1ccc(C(OC2CCN(CCCc3nn[nH]n3)CC2)c2ccccc2)cc1 | inactive |  |
| N[C@H]1C[C@H]1c1ccc(-c2cccc(O)c2)cc1 | inactive |  |
| NCCOCCOCCNC(=O)Cc1ccc(Nc2nc(NCc3ccc(F)cc3)nc(NCC3CCCCC3)n2)cc1 | inactive |  |
| COc1cc(-c2cccc(O)c2)cc2c1OCO2 | inactive |  |
| CCC[C@@H]1C[C@@H](C(=O)N[C@@H]([C@H]2O[C@H](SC)[C@H](OP(=O)(O)O)[C@@H](O)[C@H]2O)[C@H](C)Cl)N(C)C1 | inactive |  |
| CCCC(N[C@@H](C)C(=O)N1[C@H](C(=O)O)C[C@@H]2CCCC[C@@H]21)C(=O)OCC (stereo partly drawn) | inactive |  |
| C=CC(C)(C)C12CC3C(=O)NC(Cc4cnc[nH]4)C(=O)N3C1Nc1ccccc12 (stereo not drawn) | inactive |  |
| CC1OC(OC2C(C)OC(OC3C(OC(=O)/C=C/c4ccc(O)cc4)C(CO)OC(OC4(COC(=O)/C=C/c5ccc(O)cc5)OC(CO)C(O)C4O)C3OC3OCC(O)(CO)C3O)C(O)C2O)C(O)C(O)C1O (stereo not drawn) |  | 10% [at 11.6 µM] (inactive) |
| CC1CCC2(C(=O)OC3OC(COC4OC(CO)C(O)C(O)C4O)C(O)C(O)C3O)CCC3(C)C(=CCC4C5(C)CCC(O)C(C)(C(=O)O)C5CCC43C)C2C1(C)O (stereo not drawn) |  | 8.05% [at 11.6 µM] (inactive) |
| CN1Cc2c(N)cccc2C(c2ccccc2)C1 (stereo not drawn) | inactive |  |
| CC(C)=CC/C=C(/C)[C@H]1CC[C@]2(C)[C@@H]1[C@H](O)CC1[C@@]3(C)CC[C@H](O)C(C)(C)[C@@H]3[C@@H](O[C@@H]3O[C@H](CO)[C@@H](O)[C@H](O)[C@H]3O[C@@H]3O[C@@H](C)[C@H](O)[C@@H](O)[C@H]3O)C[C@]12C (stereo partly drawn) | inactive |  |
| COc1cc(C2c3cc(O)c(OC)cc3CC(CO)C2CO)ccc1O (stereo not drawn) | inactive |  |
| CC/C=C\C[C@H]1C(=O)C=C[C@@H]1CCCCCCCC(=O)O | inactive |  |
| CC1=CCC2C(C)(CO)CCCC2(CO)C1CO (stereo not drawn) | inactive |  |
| C[C@@H]1O[C@@H](O[C@@H]2[C@@H](O)[C@@H](O)[C@H](O[C@@H]3[C@@H](O)[C@@H](O[C@]4(CO)O[C@H](CO)[C@@H](O)[C@@H]4OC(=O)/C=C/c4ccc(O)cc4)O[C@H](CO)[C@H]3OC(=O)/C=C/c3ccc(O)cc3)O[C@H]2C)[C@H](O)[C@H](O)[C@H]1O |  | -0.379% [at 11.6 µM] (inactive) |
| CC(=O)OCC(=O)O[C@@H]1[C@H]2[C@@H](OC(=O)c3ccccc3)[C@@H](C)C[C@]2(O)[C@H](OC(C)=O)C2(C)[C@H]3CC(C)(C)C(=O)[C@@H]3CC1(OC(C)=O)[C@@H]2OC(C)=O (stereo partly drawn) | inactive |  |
